The source made the active and inactive calls. How the calls were made is not given here.
Each compound was assayed against Pantothenate synthetase (Mycobacterium tuberculosis (strain ATCC 25618 / H37Rv)) (UniProt P9WIL5) (assay: Coupled enzyme confirmation of inhibitors against recombinant Mtb PanC (AID 375;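 further: 0% = full reaction with vehicle and 100% = no enzyme background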)). Conditions: coupled enzyme assay; at 10 µM, stronger effect = higher value.
Sequence of Pantothenate synthetase (Mycobacterium tuberculosis (strain ATCC 25618 / H37Rv)) (P9WIL5 whole entry, looked up): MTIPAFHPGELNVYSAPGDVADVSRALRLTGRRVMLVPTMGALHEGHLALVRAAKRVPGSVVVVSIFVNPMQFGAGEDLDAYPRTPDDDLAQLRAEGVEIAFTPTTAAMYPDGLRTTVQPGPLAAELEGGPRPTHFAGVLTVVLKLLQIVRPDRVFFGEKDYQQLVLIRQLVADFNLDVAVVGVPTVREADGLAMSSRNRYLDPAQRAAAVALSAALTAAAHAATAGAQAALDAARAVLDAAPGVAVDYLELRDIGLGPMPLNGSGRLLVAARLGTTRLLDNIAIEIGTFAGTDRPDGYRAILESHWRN

SMILES	inhibition
Cn1ccnc1SCC(=O)Nc1ccc2ccccc2c1	2% (inactive)
COC(=O)c1ccc(-c2nn(C)c(=O)c3ccccc23)cc1	0% (inactive)
CC1=C(C#N)C(c2ccoc2)C(C(=O)OCc2ccccc2)=C(N)S1 (configuration not stated)	5% (inactive)
CN1C(=O)C2(NCCc3c2[nH]c2ccccc32)c2ccccc21 (configuration not stated)	1% (inactive)
O=C(c1cc2ccccc2oc1=O)N1CCN(c2ccc(N3CCOCC3)nn2)CC1	0% (inactive)
COc1cc(C(O)c2nc3ccccc3n2C)cc(OC)c1OC (configuration not stated)	0% (inactive)
CCOC(=O)CN(C)Cc1c[nH]c2ccccc12	14% (inactive)
Cc1cc(C)nc(NC(=O)c2c(-c3c(Cl)cccc3Cl)noc2C)n1	2% (inactive)
COc1ccc(-n2c(Cc3cccn3C)nnc2SCC(=O)Nc2ccc(Cl)cc2)cc1	0% (inactive)
Nc1nc(N2C(=O)C3CC=CCC3C2=O)nn1-c1ccccc1 (configuration not stated)	0% (inactive)
COc1ccc(OC)c(C2=NOC(C(=O)Nc3cc(C)nn3-c3ccccc3)C2)c1 (configuration not stated)	0% (inactive)
O=C(c1cnc2n(c1=O)CCS2)N(C1CCCCC1)C1CCCCC1	0% (inactive)
Cc1cc(NC(=O)C2CCCC2)nc2c1c(=O)oc1ccccc12	12% (inactive)
CC(=O)NCCOc1cccc(OCCNC(C)=O)c1	2% (inactive)
CCOCCn1cnc2sc(C(=O)NCC(=O)OCC)c(C)c2c1=O	10% (inactive)
Cn1c(C(=O)NCCCN2CCN(c3ccc(F)cc3)CC2)cc2c(=O)n(C)c3ccccc3c21	0% (inactive)
O=C(NCc1ccco1)Nc1ccc2nsnc2c1	6% (inactive)

Reference: PubChem BioAssay
